Screens from PubChem.
An excerpt weighted towards active compounds, which were near 8.9% of everything screened.
D3 ag: agonists of human D3 dopamine receptor; hit rate 0.58% among 410,000; max activation, %; D3R DiscoveRx beta-arrestin cells, luminescence, 90 min; AID 652048; in the data active means max activation above about 30%; further: 0% is about no effect
Target sequence (P35462 whole entry, looked up): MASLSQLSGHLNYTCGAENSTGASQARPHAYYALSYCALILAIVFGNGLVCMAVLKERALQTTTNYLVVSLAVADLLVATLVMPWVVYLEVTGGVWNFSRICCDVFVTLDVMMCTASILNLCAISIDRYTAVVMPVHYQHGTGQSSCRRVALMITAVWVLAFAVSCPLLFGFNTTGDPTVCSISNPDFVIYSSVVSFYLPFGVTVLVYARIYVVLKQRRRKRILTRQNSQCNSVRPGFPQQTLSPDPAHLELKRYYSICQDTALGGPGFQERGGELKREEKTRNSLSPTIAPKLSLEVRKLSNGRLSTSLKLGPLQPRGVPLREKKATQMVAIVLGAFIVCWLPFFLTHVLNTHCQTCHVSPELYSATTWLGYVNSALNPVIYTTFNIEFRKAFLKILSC
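Agonist-mode cell screen: cells plated at 1500/well and incubated overnight at 37 °C, then exposed to library compounds for 90 min at 37 °C. Detection reagent was added for 30–60 min at room temperature, and luminescence was read.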
SW480 rereplic: DNA re-replication induction in SW480 cells | SW480 DNA re-replication, Hoechst DNA content imaging, 48 h | Potency, µM (highest dose often 46.1 µM), without a hit: at the highest dose re-replication activation, most hits filed as activators | hit rate 1.8% among 340,000 | AID 624297; further: potency means the concentration at half of the fitted maximal effect; % of control where 0% means no effect; nearly all actives have a fitted effect of over 55% in size
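Hoechst fluorescence of nuclei (405 nm excitation, 500-530 nm emission) measured by plate-scanning imager after 48 hr compound exposure at 37 C; re-replication scored as increased number of nuclei with elevated intensity.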
D3 antag: D3 dopamine receptor (human) antagonism; P35462; D3R cells, DiscoveRx beta-arrestin luminescence, antagonist mode; hits give low values; max response, negative = inhibition, %; hit rate 2.5% among 360,000; AID 652054; in the data active means max response below about -50%; inconclusive means no clear call, values can overlap the other calls; further: on the % scale 0 is the no-effect control and ±100 the full control effect
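Cells plated overnight at 1500 cells/well, then exposed to library compounds with dopamine controls for 90 minutes at 37 degrees C. DiscoveRx reagent added for 30–60 minutes at room temperature; luminescence read, quantitative HTS format.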
MCF10A rereplic: induces DNA re-replication in MCF 10a normal breast cells; MCF 10A DNA re-replication, Hoechst nuclear intensity, 48 h; AID 624296; hit rate 2.9% among 350,000; Potency, µM (top dose mostly 46.1 µM), inactives show at the top dose activity, positive = re-replication, hits mostly activators; further: potency means the concentration at half of the fitted maximal effect; % of control where 0% means no effect; nearly all actives have a fitted effect of over 50% in size
KB-3-1 tox: kills parental KB-3-1 adenocarcinoma cells | KB-3-1 viability, CellTiter-Glo ATP luminescence, 72 h | Potency, µM (doses to about 46.1 µM), most hits filed as cytotoxic | hit rate 1.4% among 400,000; further: potency means the concentration at half of the fitted maximal effect; on the % scale 0 is the no-effect control and ±100 the full control effect; nearly all actives have a fitted effect of over 60% in size
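Cytotoxicity measured as CellTiter-Glo luminescence after 72 h at 37 C. Compound titrations were pinned onto drug-naive KB-3-1 parental adenocarcinoma cells grown in DMEM with 10% FBS, and normalized data fitted to concentration-response curves.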
KB-V1 cytotox: KB-V1 MDR subline cytotoxicity; KB-V1 MDR cells viability, CellTiter-Glo, 72 h; Potency, µM (highest dose often 46.1 µM), actives largely listed as cytotoxic; hit rate 3.4% among 400,000; further: potency means the concentration at half of the fitted maximal effect; on the % scale 0 is the no-effect control and ±100 the full control effect; nearly all actives have a fitted effect of over 60% in size
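KB-V1 cells (P-gp-expressing MDR subline of KB-3-1) in phenol-red-free DMEM with 10% FBS were exposed to library compounds over a concentration series for 72 h at 37 degrees C. Viability read by CellTiter-Glo luminescence; concentration-effect curves fitted after normalization.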
Active calls of the source: *; i = inactive; ? = inconclusive; · = not tested or not shown; [ ] = dose if it differs, or a comment. Unless noted, the call rests on the fitted dose curve; in most records, active means well fitted curve in the direction sought with a large enough effect; inconclusive means small, poorly fitted or top-dose-only effect, or another doubt; inactive means no such curve, though single readings can be large; an effect the other way counts as inactive or inconclusive.

SMILES | D3 ag | SW480 rereplic | D3 antag | MCF10A rereplic | KB-3-1 tox | KB-V1 cytotox
Cc1cccc(/N=C/c2sc3ccccc3c2O)n1 | 4 | -3% | -21 | -4% | i | i
COc1cccc(C(=O)Nc2sc3c(c2C(=O)O)CCCC3)c1 | 3 | -1% | 0 | 10% | 18µM* | ?
CC#CCC(C)[C@H](O)/C=C/[C@@H]1[C@H]2C/C(=C/CCCC(=O)O)C[C@H]2C[C@H]1O (some centres undefined) | -22 | · | · | · | · | ·
C=CCNC(=S)NNC(=O)c1cccn(Cc2ccc(Cl)cc2Cl)c1=O | -12 | -13% | -73* | 5% | i | 23µM*
Cc1cccc(CC(=O)NCCc2csc(-c3ccc(C(F)(F)F)cc3)n2)c1 | 10 | · | · | · | · | ·
CCOC(=O)c1ccc(N2C(=O)C3CCCN3C2=S)cc1 (centres undefined) | 11 | 4% | 4 | 3% | i | ?
NC(=S)Nc1nc2ccccc2s1 | -1 | ? | -4 | 0% | ? | 8.2µM*
Cc1cccc(N2CCN(C(=O)CSCc3c(C)noc3C)CC2)c1C | 1 | 14% | 13 | 11% | 3.7µM* | 1.8µM*
CC(=O)Nc1c2c3c(cccc3n(C)c1=O)C(=O)c1ccccc1-2 | -15 | 0% | -51* | 10% | i | i
O=C(N/N=C/c1cccnc1)c1cc(-c2ccc(Br)cc2)nc2ccccc12 | 1 | 21µM* | 28 | ? | ? | i
Cc1ccc2nc(CSc3nc(C)cc(C)c3C#N)[nH]c2c1 | -21 | 4.6µM* | -22 | 1.8µM* | i | i
CC1CCN(CC(O)CN2c3ccccc3Sc3ccccc32)CC1 (centres undefined) | 1 | 3% | -103* | 5% | i | i
CCOC(=O)c1ccc(CN(Cc2ccc(F)cc2)S(=O)(=O)c2ccc(F)c(C(=O)Nc3cc(Cl)ccc3OC)c2)cc1 | 4 | · | · | · | · | ·
CCCc1cc(=O)oc2cc3oc(C)c(C)c3cc12 | -3 | 0% | -4 | 16% | i | 15µM*
C=CCN(CC=C)C(=O)C(=O)c1cc(C)n(-c2ccc([N+](=O)[O-])cc2)c1C | 2 | -7% | 7 | -7% | i | 7.3µM*
COc1ccc2c(=O)c(-c3ccccc3)coc2c1 | -8 | -5% | ? | 0% | i | i
CCc1ccc(NC(=O)CSc2nc(-c3ccccc3)no2)cc1 | 2 | · | · | · | · | ·
CCOc1cccc(NC(=O)C2CC(=O)N(C)C(=Nc3ccccc3)S2)c1 (centres undefined) | -1 | 1% | 16 | -4% | i | ?
CCc1ccc(NC(=O)CCn2nc(-c3ccccc3OC)c3c(C)cc(C)nc32)cc1 | 1 | · | · | · | i | i
Cc1ccc(CCNC(=O)c2ccc(CSCc3ccc(C)cc3)o2)cc1 | 6 | · | · | · | i | i
COc1ccc(N(CC(=O)Nc2cc(Cl)ccc2OC)S(=O)(=O)c2c(C)noc2C)cc1 | -2 | ? | 8 | ? | 4.6µM* | 3.3µM*
CCN(CC)C(=O)c1[nH]cnc1C(=O)Nc1ccc(OC)cc1 | -11 | 1.8µM* | 0 | -20% | ? | i
Cc1ccc(C(=O)NCCN2C3=NC[C@@H](Cc4ccccc4)N3C[C@H]2Cc2ccc(O)cc2)cc1Br | -15 | 1% | -58* | -2% | i | ?
c1ccc2c(c1)CCN(c1nc3ccccc3n3cnnc13)C2 | 4 | 1% | 9 | 24% | i | i
O=C(Nc1ccc(F)c(Cl)c1)c1cc(C2CCCCN2C(=O)c2cccs2)on1 (centres undefined) | -5 | · | 0 | · | 23µM* | i
SMILES | D3 ag | SW480 rereplic | D3 antag | MCF10A rereplic | KB-3-1 tox | KB-V1 cytotox
O=c1cc(-c2ccccc2)nc2cc(-c3ccc(Br)cc3)[nH]n12 | -19 | -2% | -23 | 3.3µM* | i | i
CC(=O)Nc1c(C)nn(-c2ccccc2)c1N1CCC(C(=O)Nc2ccccc2F)CC1 | 7 | · | · | · | · | ·
CCNc1nc(CN2CCOCC2)nc2sc3c(c12)CCC3 | -7 | 6% | -9 | -9% | i | i
CC(C)CNC(=O)C(=O)Nc1c2c(nn1-c1ccc(Cl)cc1)CSC2 | 10 | · | · | · | i | i
C/C(=C\c1ccccc1)C(=O)NCCN1CCOCC1 | 3 | 9% | -14 | -6% | i | i
Cc1ccc(N2CCN(C(=O)c3cccc([N+](=O)[O-])c3)CC2)cc1Cl | 5 | -15% | 4 | -6% | i | i
CC1(C)CC(=O)C(N=Nc2cccc([N+](=O)[O-])c2)=C(O)C1 | -18 | ? | -67* | 39% | i | i
O=C(c1ccccc1)C1OC1C(=O)c1ccccc1 (centres undefined) | 5 | 15µM* | -15 | 9.2µM* | ? | ?
CC1(C)S[C@@H]2[C@H](NC(=O)COc3ccccc3)C(=O)N2[C@@H]1C(=O)OCc1cccc2cccnc12 | · | · | · | · | i | i
COc1ccccc1N1CCN(CCCNC(=O)Nc2ccccc2)CC1 | 22 | 0% | -29 | 1% | i | i
Cc1ccc(CNc2ccc3c(c2)ncn3C)cc1 | -2 | -4% | -24 | 1% | i | i
Nc1nc(N)c(S(=O)(=O)c2ccccc2)c(Nc2ccc(F)cc2)n1 | -9 | · | · | · | i | i
CC(C)c1ccc(C(=O)NC(=S)NCc2cccnc2)cc1 | -2 | -6% | -6 | ? | ? | 2.9µM*
O=C(CCNC(=O)Cn1ccc2ccccc2c1=O)NCCCN1CCOCC1 | 3 | ? | 42 | -4% | i | i
CCCCCn1c(=O)c(-c2nc3ccccc3[nH]2)c(O)c2ccccc21 | 1 | 18µM* | 6 | ? | ? | ?
